Assay outcomes deposited in PubChem by several laboratories.
tim23-1 inh = growth inhibitors of tim23-1 mutant yeast, primary screen, luminescence, uHTS. S. cerevisiae tim23-1 growth, BacTiter-Glo luminescence, 24 h. inhibition, % at 20 µM. 330,000 tested, 1.3% active. AID 463212, 2010;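 active = growth inhibition of the mutant yeast at or above 50%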;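 note: temperature-sensitive mutant grown at 25 °C; plate controls were DMSO-treated mutant yeast for no effect and medium wells lacking yeast for full effect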
SKKanGAS inh = S. pyogenes SKKanGAS growth inhibitors in kanamycin, primary screen, streptokinase expression inhibitor project, SKKanGAS strain, BacTiter-Glo luminescence; 6 h; inhibition, % at 7.5 µM; 300,000 tested, 1.3% active; AID 1662, 2009;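 active = mean replicate score, as percent of positive control median, at least 50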;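 note: strain carries kanamycin resistance gene driven by streptokinase promoter and grows in 40 µg/ml kanamycin; loss of luminescence reflects streptokinase promoter inhibition or plain growth inhibition; 0% = median of DMSO wells and 100% = positive control at its reference dose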
PfHsp90 yeast 2 = growth inhibition of PfHsp90-expressing yeast, primary screen, antimalarial PfHsp90 inhibitor project, S. cerevisiae, BacTiter-Glo luminescence, single point, set 2. AID 504621, 2011. 310,000 tested, 0.32% active. inhibition, % at 9.4 µM. BacTiter-Glo ATP, 48 h; yeast lacking PDR1 and PDR3 efflux regulators;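 active = every replicate shows inhibition above about 80%, whatever the replicate mean, limit read from the data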;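 note: 0% = DMSO neutral controls and 100% = 20 µM radicicol positive controls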
NLRP3 yeast inh = NALP3 inflammasome inhibitors in reconstituted yeast, primary screen, luminescence, uHTS | AID 2825, 2010 | Yeast reconstituted NLRP3/ASC/caspase-1, beta-gal luminescence, 24 h | inhibition, % at 10 µM | 330,000 tested, 0.39% active;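 active = inhibition of 50% or more; inactive = inhibition below 50%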;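 note: plate controls were induced DMSO wells for no effect and uninduced yeast grown without galactose for full effect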
TIM10 inh = growth inhibitors of isogenic TIM10 control yeast, primary screen, counter-screen for tim10-1 yeast inhibitor project, luminescence, uHTS; 330,000 tested, 1.4% active; inhibition, % at 10 µM; S. cerevisiae TIM10 strain growth, BacTiter-Glo luminescence, 24 h;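 active = inhibition of 40% or more at the single tested concentration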;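 note: wild-type TIM10 isogenic control strain grown at permissive 25 °C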
tim10-1 inh = growth inhibitors of tim10-1 mutant yeast, primary screen, luminescence, uHTS; S. cerevisiae tim10-1 ts strain growth, BacTiter-Glo, 24 h; inhibition, % at 20 µM; 330,000 tested, 2.2% active; AID 463190, 2010;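 active = inhibition of at least 40%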;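 note: mutant grown at 25 °C; 0% = DMSO wells with yeast and 100% = wells holding no yeast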
tim10-1 confirm = growth inhibitors of tim10-1 mutant yeast, confirmation, single concentration, luminescence, S. cerevisiae | shares compounds with tim10-1 inh | S. cerevisiae tim10-1 ts strain growth, BacTiter-Glo, 24 h | inhibition, % at 20 µM | 7,400 tested, 56% active | AID 463213, 2010;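 active = inhibition of yeast growth at or above a set limit in either of two repeat tests at 20 µM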;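 note: tim10-1 mutant grown at permissive 25 °C to find synthetic lethal compounds; 0% = DMSO yeast wells and 100% = medium wells without yeast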
* hit, by the source's call; · = no result given. The list is not random: actives were taken first. Their share in the collection is about 4.5%.

SMILES | tim23-1 inh | SKKanGAS inh | PfHsp90 yeast 2 | NLRP3 yeast inh | TIM10 inh | tim10-1 inh | tim10-1 confirm
COc1ccc(/C=N/NC(=O)c2cc(-c3ccccc3)nc3ccccc23)cc1O | 27.0 | 13.2 | 8.2 | 3.1 | 19.3 | 28.1 | ·
Cc1ccc(C)c2[nH]c(=O)c(CCNC(=O)c3ccco3)cc12 | 21.5 | 2.2 | 7.2 | 9.3 | -3.1 | 14.7 | ·
COc1cc(/C=N/NC(=O)c2cc(-c3ccccc3)nc3ccccc23)ccc1O | 22.8 | 3.2 | -22.7 | 3.3 | 12.3 | 41.2* | 30.9
CCc1cc2cc3c(cc2nc1SCC(=O)N1CCN(C(=O)c2ccco2)CC1)OCO3 | 32.8 | 0.3 | 3.1 | 13.6 | 1.2 | 21.2 | ·
CCN1C(=O)c2cccc3c(S(=O)(=O)N(C(=O)c4cccnc4)c4ccc(OC)cc4)ccc1c23 | 45.6 | 17.3 | 4.1 | 0.9 | -7.9 | 4.6 | ·
Cn1cc(C(=O)NCCN2CCN(c3cccc(Cl)c3)CC2)c2c3ccccc3n(C)c2c1=O | 26.0 | 9.5 | -47.3 | 15.3 | 13.0 | 46.1* | 13.7
O=C(NCCC1=CCCCC1)NC12CC3CC(CC(C3)C1)C2 | 33.2 | 15.1 | -27.5 | 3.2 | 36.0 | 40.7* | 32.5*
Cc1nc(N)sc1-c1csc(Nc2ccc(Cl)cn2)n1 | 47.6 | 8.1 | -25.1 | 0.7 | 30.7 | 56.7* | 38.1*
COc1ccc(NC(=O)N2CCCC2C(=O)NC2CCCC2)cc1 (centres undefined) | 11.3 | -1.7 | -5.9 | 22.9 | -6.5 | -14.5 | ·
NC(=S)n1[nH]c(-c2ccc([N+](=O)[O-])cc2)c(N=Nc2cccc(Cl)c2)c1=O | 46.2 | 22.0 | -74.2 | 39.7 | 36.0 | 41.4* | 42.9*
COC(=O)C1CCN(C(=O)c2ccc3nc(-c4cccc(OC)c4)oc3c2)CC1 | 30.0 | 31.7 | -12.8 | 14.8 | 24.1 | 41.7* | 30.8
N#Cc1c(-c2cccs2)cc(-c2cccnc2)nc1N | 36.6 | 4.6 | -5.6 | 1.3 | 25.6 | 42.7* | 28.6
C=CCn1c(N)c(C(=O)Nc2cccc(C)c2)c2nc3ccccc3nc21 | 10.6 | 51.1* | -10.0 | 11.5 | 28.3 | 61.0* | 48.6*
CCCCCSc1nnc(N)s1 | 6.3 | -9.1 | 1.2 | 6.6 | 13.7 | 8.5 | ·
COc1ccc2c(c1)CCCC21NC(=O)N(CC(=O)N2CC(C)OC(C)C2)C1=O (centres undefined) | -5.4 | · | · | 4.6 | 2.4 | -10.9 | ·
Nc1c(C(=O)Nc2ccccc2)c2nc3ccccc3nc2n1CCCN1CCOCC1 | -4.7 | 15.5 | 23.1 | 23.7 | 23.5 | 64.4* | 44.2*
Cc1nn(Cc2c(F)c(F)c(F)c(F)c2F)c(C)c1NC(=O)c1ccc(COc2ccccc2Cl)cc1 | · | -0.7 | 18.1 | · | · | · | ·
COc1cc2c(cc1Cl)/C(=C\CCN(C)C)c1ccccc1S2 | 17.0 | 5.2 | 13.5 | 12.8 | 16.6 | 40.1* | 30.4
COc1ccc(C=O)cc1CSc1ncccc1C(=O)O | 4.9 | -2.3 | -2.0 | 1.3 | 12.8 | -9.2 | ·
CCOc1ccc(OCCC(=O)OCC(=O)c2c(N)n(C)c(=O)n(C)c2=O)cc1 | 1.2 | -11.8 | · | 10.6 | 4.8 | 4.8 | ·
COC(=O)c1[nH]c2ccc(Br)cc2c1NC(=O)CN1CCCc2ccccc21 | 35.3 | 28.8 | -17.9 | 14.4 | 23.4 | 46.1* | 34.2*
Cc1cc(Br)ccc1SCC(=O)NNC(=O)c1ccco1 | 20.9 | · | 2.5 | 13.8 | -0.8 | 6.2 | ·
CCn1ncc(/C=C/C(=O)c2ccccc2)c1C | 33.1 | -1.6 | 6.3 | 5.5 | 2.6 | 45.6* | 13.9
CC[C@]12c3[nH]c4ccccc4c3CCN1C(=O)C(CC(=O)NCCC1=CCCCC1)C[C@@H]2C(=O)N1CCN(C(=O)C2CC2)CC1 (some centres undefined) | 14.6 | · | 24.2 | 5.7 | -2.7 | 2.8 | ·
CCc1ccc(/C=C/C(=O)c2c(C)cc(C)[nH]c2=O)cc1 | 32.9 | -0.3 | · | 16.1 | 16.3 | 44.5* | 37.7*
SMILES | tim23-1 inh | SKKanGAS inh | PfHsp90 yeast 2 | NLRP3 yeast inh | TIM10 inh | tim10-1 inh | tim10-1 confirm
Cc1ccc(S(=O)(=O)/N=C2/NC(=O)/C(=C/c3ccc(Br)o3)S2)cc1 | 21.3 | 15.7 | -22.9 | -0.9 | 5.5 | 19.0 | ·
O=C(C1CCN(C2CC(=O)N(c3cccc(Cl)c3)C2=O)CC1)N1CCCC1 (centres undefined) | 30.8 | -1.8 | 105.7* | 34.1 | 19.8 | 55.4* | 47.2*
C/C(=N\OC(=O)NC(C)C)c1sc(-c2ccc(Cl)cc2)nc1C | 23.4 | 21.9 | -11.2 | 23.8 | 17.8 | 45.0* | 41.8*
COc1cc(CCC(=O)Nc2c(C(=O)N3CCN(c4ccccc4OC)CC3)oc3ccccc23)on1 | 38.8 | -3.5 | -12.4 | 2.3 | 24.3 | 42.4* | 10.0
CCOC(=O)C1CN(S(=O)(=O)c2cccs2)c2ccc(CC(=O)OC)cc2O1 (centres undefined) | 23.5 | -4.7 | 0.4 | -1.0 | 11.4 | 29.8 | ·
CC1CCCN(S(=O)(=O)c2ccc(C(=O)Nc3nnc(-c4ccccc4Cl)o3)cc2)C1 (centres undefined) | -4.5 | 97.2* | -8.9 | -10.4 | 22.4 | 41.7* | 6.7
O=C(O)/C=C/C(=O)c1ccc2c(c1)CCc1ccccc1-2 | 48.3 | 39.1 | 96.0* | 38.5 | 26.6 | 58.3* | 54.3*
COc1ccc(C(=O)N2CCCC(CO)(Cc3ccccc3C)C2)o1 (centres undefined) | 19.3 | 2.1 | -8.7 | 4.5 | 8.7 | 47.8* | 24.6
CC1(C)O[C@@H]2[C@H](O1)[C@@H](CO)O[C@H]2n1cnc2c(N)ncnc21 | -1.7 | · | 27.4 | 12.9 | -8.2 | -10.0 | ·
CC(C)OC(=O)C(=O)NNc1ccccc1 | -68.8 | -8.0 | -0.6 | 13.7 | -25.9 | -7.6 | ·
Cc1cc(C)c2cc(C(=O)N3CCN(c4ncccc4C(F)(F)F)CC3)[nH]c2c1 | 37.5 | 20.2 | 0.2 | 19.6 | 30.3 | 17.0 | ·
COCCn1c(=NC(=O)c2cc(-c3cccs3)nc3ccccc23)sc2cc(S(N)(=O)=O)ccc21 | 24.3 | 36.5 | -7.3 | 1.8 | 14.5 | 40.0 | 29.9*
CCCCOc1cccc(C(=O)NC(=S)Nc2cccnc2)c1 | 42.7 | -9.2 | 7.1 | 17.6 | 16.5 | 43.3* | 14.2
O=C(CN1C(=O)NC(c2ccccc2)(c2ccccc2)C1=O)NC1CCCC1 | 7.0 | · | 3.1 | 18.1 | 9.0 | -10.9 | ·
Cc1cc(C)n(-c2nc(C)nc3sc4c(c23)CCC(C)C4)n1 (centres undefined) | 47.1 | 9.6 | 11.0 | 0.6 | 27.2 | 42.3* | 29.1
O=c1c2cc(N3CCOCC3)ccc2[nH]c(=S)n1Cc1ccc(Cl)cc1 | 30.4 | 19.8 | 39.9 | 14.7 | 10.4 | 35.2 | ·
COC1=C(Nc2ccc(OC)cc2)C(=O)c2ccccc2C1=O | 39.8 | -1.0 | 27.4 | 20.4 | 1.0 | 40.0* | 19.4
